An excerpt weighted towards active compounds, which were near 4.2% of everything screened.
ALOX12 inh – Primary qHTS assay for inhibitors of human arachidonate 12S-lipoxygenase (ALOX12): Round 2. 580,000 compounds, 1.1% hits. Polyunsaturated fatty acid lipoxygenase ALOX12 (Homo sapiens), P18054. purified 12hLO, xylenol orange hydroperoxide absorbance. Potency, µM (titrated, usually from 108 µM), inactives show at the top dose activity change, negative = inhibition, usual class: inhibitors. AID 1671190, 2021
Target sequence (P18054 whole entry, looked up): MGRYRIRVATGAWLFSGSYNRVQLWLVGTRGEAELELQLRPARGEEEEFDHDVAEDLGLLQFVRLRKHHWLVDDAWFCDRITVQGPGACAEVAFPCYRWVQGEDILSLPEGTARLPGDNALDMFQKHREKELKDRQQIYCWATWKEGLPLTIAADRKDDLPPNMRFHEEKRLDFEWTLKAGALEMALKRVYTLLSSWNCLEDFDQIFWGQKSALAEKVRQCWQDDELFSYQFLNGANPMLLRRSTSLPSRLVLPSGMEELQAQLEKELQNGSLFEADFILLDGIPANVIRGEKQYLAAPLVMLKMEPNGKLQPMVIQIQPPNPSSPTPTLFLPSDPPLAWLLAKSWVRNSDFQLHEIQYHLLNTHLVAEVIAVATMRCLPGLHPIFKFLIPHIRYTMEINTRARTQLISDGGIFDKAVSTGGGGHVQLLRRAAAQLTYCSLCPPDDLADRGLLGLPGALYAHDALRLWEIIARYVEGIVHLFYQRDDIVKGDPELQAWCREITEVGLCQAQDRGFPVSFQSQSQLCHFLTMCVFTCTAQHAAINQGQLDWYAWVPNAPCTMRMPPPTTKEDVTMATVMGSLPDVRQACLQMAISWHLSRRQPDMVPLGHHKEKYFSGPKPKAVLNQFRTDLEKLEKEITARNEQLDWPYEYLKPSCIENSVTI
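Purified human 12hLO at 150 nM in 25 mM Hepes, 0.01% Triton X-100, pH 7.0, preincubated 15 min at room temperature with compound. Reaction started with 40 uM arachidonic acid, 30 min at room temperature. Hydroperoxide measured by Fe-xylenol orange, 573/405 nm absorbance ratio.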
Sfp inh – qHTS Assay for Inhibitors of Bacillus subtilis Sfp phosphopantetheinyl transferase (PPTase). 4'-phosphopantetheinyl transferase ffp (Bacillus subtilis), Q9F4F7. Biochemical Sfp PPTase activity, qHTS. Potency, µM, for the others: largest response in the series, negative = inhibition, actives largely listed as inhibitors. 310,000 compounds, 3.5% hits;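 further: the enzyme is Sfp with the accession as filed and its product quenches rhodamine fluorescence; 0% = enzyme reaction without inhibitor and -100% = no enzyme wells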
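Buffer: 50 mM Hepes-Na pH 7.6, 10 mM MgCl2, 0.01% Nonidet P-40, 0.01% BSA. Enzyme 15 nM, pre-exposed to compound 15 min; substrates then added and fluorescence change tracked over 30 min.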
VDR inh – Inhibitors of the vitamin D receptor (VDR): qHTS; Vitamin D3 receptor (Homo sapiens), P11473; Potency, µM, without a hit: max response, negative = inhibition, actives largely listed as inhibitors; 400,000 compounds, 0.93% hits; AID 504847, 2011; VDR-SRC2-3 peptide fluorescence polarization, 2 h
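Two reagent solutions held at 4 deg C in the dark were dispensed, compounds pinned at 23 nl, and the mixture incubated 2 h at room temperature. Read-out: fluorescence polarization of VDR–SRC2-3 peptide binding.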
PLK1 PBD inh – qHTS for Inhibitors of PLK1-PDB (polo-like kinase 1 - polo-box domain): Primary Screen | Serine/threonine-protein kinase PLK1 (Homo sapiens), P53350 | Plk1 PBD binding of FITC phosphopeptide, fluorescence polarization | Potency, µM, for the others: max response, negative = inhibition, usual class: inhibitors | 360,000 compounds, 2.8% hits | AID 720504, 2013; further: series mostly up to about 57 µM; nearly all actives have a fitted effect of over 65% in size
The depositor's hits bear a star; ? = inconclusive; . = no result given; ! = not active in a repeat; [ ] = another dose, or the depositor's remark. The call rests on the fitted dose curve; in most records, active means well fitted curve in the direction sought with a large enough effect; inconclusive means small, poorly fitted or top-dose-only effect, or another doubt; inactive means no such curve, though single readings can be large; an effect the other way counts as inactive or inconclusive. Unless noted, on the % scale 0 is the no-effect control and ±100 the full control effect; potency means the concentration at half of the fitted maximal effect.

SMILES	ALOX12 inh	Sfp inh	VDR inh	PLK1 PBD inh
COC(=O)Cc1c(C)c2ccc(OC3CCCCC3=O)cc2oc1=O (stereo not given)	-11.2%	14.1%	7.7%	-3.7%
CCCCn1c(SCC(N)=O)nc2sc3c(c2c1=O)CCC3	59.2%	17.9%	-13.2%	-6.3%
CC1Cc2cc(-c3csc(NC(=O)Cc4ccccc4)n3)ccc2N1S(C)(=O)=O (stereo not given)	13.8%	3.7%	-9.2%	-1.9%
O=C(/C=C/c1cccc(O)c1)c1cccnc1	-9.9%	-25.9%	56.2µM*	?
C/C=C\C=C/C(=O)Nc1cccc(C2=NOC3(C2)C[C@@H](C(N)=O)N(C(=O)[C@H]2CCC(=O)N2)C3)c1 (stereo not given in full)	.	35.5µM*	-19.7%	-21.6%
CCN(CC)C(=O)CSC1=Nc2ccccc2C2=NC(Cc3c[nH]c4ccccc34)C(=O)N12 (stereo not given)	56.7%	50.1µM*	6.9%	-2.3%
CC1(c2ccc3c(c2)OCCO3)NC(=O)N(CC(=O)NCCc2c[nH]c3ccccc23)C1=O (stereo not given)	11.6%	.	.	.
O=C1/C(=C\c2cccnc2)SC(=S)N1C1CCS(=O)(=O)C1 (stereo not given)	24.2%	79.4µM*	-8.5%	-18.7%
Cc1ccc(SCCN2CCN(C)CC2)cc1	39.8µM*	-18.3%	1.8%	-15.4%
O=C(CSc1n[nH]c(-c2ccco2)n1)Nc1sc2c(c1C(=O)Nc1ccccc1)CCCC2	0.0%	35.5µM*	10.4%	-9.8%
CC1(C)CCC(C)(C)c2cc(C(=O)Nc3ccc(C(=O)O)cc3)ccc21	282.2%	24.3%	79.4µM*!	.
CC(C)C(c1nnnn1C1CCCCC1)N1CCc2ccccc2C1 (stereo not given)	-13.7%[57.4 µM]	-16.4%	19.8%	-6.1%
CC1=NN(c2ccc(C)cc2C)C(=O)C1C(c1cccc(O)c1)C1C(=O)N(c2ccc(C)cc2C)N=C1C (stereo not given)	-18.0%	-3.8%	?	26.7µM*
COc1ccc(C2NC(=O)NC(O)(C(F)(F)F)C2C(=O)c2ccc(F)cc2)cc1 (stereo not given)	-16.7%	23.7%	-13.4%	-3.2%
CCOC(=O)CSc1nc2c(sc3ccc([N+](=O)[O-])cc32)c(=O)n1Cc1ccco1	5.7%	3.55µM*	-12.6%	2.6%
COc1cccc(C2OCC(C)(C)n3c(-c4ccccc4)c4c(=O)n(C)c(=O)n(C)c4c32)c1O (stereo not given)	11.2µM*	.	.	.
NS(=O)(=O)c1ccc(NC(=O)CN2CCCN(S(=O)(=O)c3ccc(F)cc3)CC2)cc1	-1.9%	-1.7%	-2.1%	-14.9%
O=[S+]([O-])(c1ccc(Br)cc1)c1nnn2c1nc(N1CCOCC1)c1ccccc12	0.6%[6.33 µM]	.	.	.
COC(=O)[C@@H]1C[C@@]2(O)[C@@H](O)[C@@H](O)[C@@H](O)C[C@H]2N1Cc1cc(F)ccc1F	.	-23.3%	.	.
O=C(c1ccc(F)cc1)c1cccc(C(=O)c2ccc(F)cc2)n1	-4.6%	.	2.5%	-5.7%
Cc1ccc(-n2c(-c3ccco3)n[nH]c2=S)cc1	?	79.4µM*	-14.9%	-6.5%
Cc1ccc(NC(=S)NCC23C=CC(O2)C2C(=O)N(c4ccc(C)cc4)C(=O)C23)cc1 (stereo not given)	?	35.5µM*	?	-9.9%
CC(=O)Nc1ccc(-n2c(=O)c3ccccc3c3ccccc3c2=O)cc1	-12.9%	9.6%	?	-29.2%
O=C(NCCC(=O)N1CCNC1=O)OCc1ccccc1	8.3%	50.1µM*	-10.4%	-12.9%
Cc1cccc(OC(=O)c2ccncc2)c1C	-7.2%	8.1%	-9.6%	-7.2%
SMILES	ALOX12 inh	Sfp inh	VDR inh	PLK1 PBD inh
CC(=O)N1CCN(C(=S)Nc2ccc(SC(F)F)cc2)CC1	-11.1%	16.5%	-5.5%	21.2µM*
NC(=O)c1ncn([C@@H]2O[C@H](C(=O)N3CCN(CC(=O)Nc4ccccn4)CC3)[C@@H](O)[C@H]2O)n1	15.3%	.	.	.
CC(=O)C1=C(C)NC(SCC(=O)c2ccc(Cl)cc2Cl)=C(C#N)C1c1ccco1 (stereo not given)	?	44.7µM*	22.4%	-6.3%
Nc1cccc2c1C(=O)N(C(=O)c1cccc(S(=O)(=O)N3CCCCCC3)c1)C2=O	0.0%	-17.1%	?	3.16µM*
N#C/C(C(N)=O)=C1/SC=C(c2ccccc2)N1c1ccccc1	?	13.3%	-2.4%	-15.6%
O=[N+]([O-])c1ccc(Nc2ccc(F)cc2)cc1	0.0%	9.4%	4.8%	-4.9%
S=C(NCC1CCCCC1)Nc1ccc(Oc2ccccc2)cc1	39.8µM*	10.6%	-13.2%	4.8%
COc1ccc(OC)c(NC(=O)CSc2nnc(C3CCCCC3)n2-c2ccccc2)c1	0.0%[57.4 µM]	2.6%	-13.7%	26.7µM*
O=S(=O)(Nc1ccc(-n2cnnn2)cc1)c1ccccc1F	19.2%	.	-7.2%	-8.8%
COc1ccc(/C=N/NC(=O)Cn2ccnc2C)cc1OC	-11.4%	13.9%	-13.8%	-2.8%
COc1ccc(CCNc2nc(C)c(C(C)=O)s2)cc1OC	.	15.8µM*	39.8µM*	4.74µM*
CN1CC(=O)N(C2CCNCC2)Cc2c1ncnc2N(C)Cc1ccc(F)cc1	8.91µM*	.	.	.
CCOc1cc(/C=C2/C(=O)NN(c3cccc(Cl)c3)C2=O)ccc1O	-29.2%	11.7%	?	?
CCN(CC)C(=O)CSc1nc2sc3c(c2c(=O)n1CCCOC)CCC3	-17.3%	6.8%	?	23.8µM*
CC(C)(C)c1ccc(C(=O)C2CCCN(C(=O)c3ccccn3)C2)cc1 (stereo not given)	-15.5%	-3.7%	?	-4.9%
O=C(CNS(=O)(=O)c1ccccc1)NCC(=O)OCc1ccc(Cl)cc1	17.8%	3.0%	1.9%	1.5%
Cc1ccc(S(=O)(=O)Nc2cccc(Oc3cnccn3)c2)cc1	0.1%	2.4%	-23.7%	26.7µM*
O=C(CSc1ccc2nnc(-c3ccncc3)n2n1)NCC1CCCO1 (stereo not given)	5.7%	13.6%	11.1%	-1.9%
CCCCC(=O)NC(=S)NNS(=O)(=O)c1ccccc1	.	?	?	11.9µM*
CC(C)C1C(=O)NC(=S)N1S(=O)(=O)c1ccc(C(C)(C)C)cc1 (stereo not given)	12.8%	3.7%	-18.4%	23.8µM*
COc1ccc(N2CCN(Cc3nc4ccccc4c(=O)[nH]3)CC2)cc1	-16.7%	-5.2%	?	-7.8%
O=C(O)c1cc(N2C(=O)C=CC2=O)cc(N2C(=O)C=CC2=O)c1	-23.7%	.	?	2.67µM*
COc1ccc2c(C)c(CC(=O)NC3CCCCC3)c(=O)oc2c1OC	-3.5%	.	.	.
CC1=NN(c2ccccc2)C(=O)/C1=C\c1ccc(Br)s1	-16.4%	-5.3%	-25.3%	4.74µM*
O=C1NC(Cc2ccccc2)c2nc3ccc(Cl)cc3c(=O)n2-c2ccccc21 (stereo not given)	-3.9%	.	.	.
COCCNC(=O)C(C)N1c2cccc3cccc(c23)S1(=O)=O (stereo not given)	0.0%	8.2%	-1.0%	?
CCc1ccc2c(c1)c1nc(C)sc1n2S(=O)(=O)c1ccc(C)cc1	-4.9%	.	.	.
CC(C)(C)c1ccc(-c2nc(C=O)c3ccccn23)cc1	-22.3%	13.7%	-21.0%	2.4%

Bioassay records from PubChem BioAssay.
